This passage reports Z-AUC results from PubChem BioAssay (NCATS).

The nature of this assay: qHTS drug screen for cell cycle checkpoint inhibitors in PARPi-resistant BRCA-mutant ovarian cancer cell lines. (AID 1963452). Particulars: PEO1/OlaR viability, CellTiter-Glo luminescence, 96 h; measured here: PEO1 parental Z-AUC; stronger effect = lower value. A digest of the protocol:
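PEO1, PEO4 and PEO1/OlaR ovarian cancer cells, 600 per well, exposed 96 h at 37C to a dilution series. Viability read by CellTiter-Glo luminescence, normalized to DMSO and empty wells; activity summarized as Z-AUC.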
(In general: In qHTS, concentration-response curves come from the screen itself.)
As for `NC1=N[C@H]2[C@H](CS[C@H]2CCCCC(=O)O)N1`, the Z-AUC is 0.0828.
The figure for `O=c1ccn([C@@H]2O[C@H](CO)[C@H](O)[C@@H]2F)c(=O)[nH]1` is 0.56; for `CN(C)CCN1C(=O)c2cccc3cc(N)cc(c23)C1=O` it is -0.749.
In the case of `c1cc(CN2CCCNCCNCCCNCC2)ccc1CN1CCCNCCNCCCNCC1`, the Z-AUC stood at 0.744.
As for `CN(C)c1ccc(C(=O)NCCCCCCC(=O)NO)cc1`, the Z-AUC was -0.12.
The figure for `NC(=NCCCCCCN=C(N)N=C(N)Nc1ccc(Cl)cc1)N=C(N)Nc1ccc(Cl)cc1` is 0.0732; for `COc1cc(CCc2cc(NC(=O)c3ccc(N4C[C@@H](C)N[C@@H](C)C4)cc3)n[nH]2)cc(OC)c1` it is -0.945.
The figure for `CC(C)c1cnn2c(NCc3ccccc3)cc(NCCCCCCN)nc12` is 1.33.
Regarding `CC(C)NC[C@@H](C(=O)N1CCN(c2ncnc3c2[C@H](C)C[C@H]3O)CC1)c1ccc(Cl)cc1`, the Z-AUC is 1.5.
Then `NC(=O)N1CCC(CC(=O)N2CCC([C@H]3c4ncc(Br)cc4CCc4cc(Cl)cc(Br)c43)CC2)CC1`, with -0.883; and `Nc1nc(N)c2nc(-c3cccc(O)c3)c(-c3cccc(O)c3)nc2n1`, with 1.16.
The figure for `CCc1c(O)cc(O)c(C(=O)c2ccc(OCCN3CCOCC3)c(OC)c2)c1CC(=O)N(CCOC)CCOC` is -0.538.
Turning to `CC(=O)SCC(Cc1ccccc1)C(=O)NCC(=O)OCc1ccccc1` (stereo not given), the Z-AUC was determined as 1.28.
Then `COc1cccc2c1C(=O)c1c(O)c3c(c(O)c1C2=O)C[C@@](O)(C(=O)CO)C[C@@H]3O[C@H]1C[C@H](N)[C@@H](O)[C@H](C)O1`, with -2.06; and `Nc1ccn(C2CO[C@H](CO)O2)c(=O)n1` (stereo not given in full), with 0.905.
